Source: PubChem BioAssay (EPA / NIEHS)
Calls of active or inactive are those of the source. The calls were made as follows: active = hit-call score of the fitted dose curve at least 0.9, where 1 is the maximum; inactive = score below 0.9.

The molecules below were run against Hepatocyte nuclear factor 3-beta (Homo sapiens) (UniProt Q9Y261) (assay: ATG_FoxA2_CIS: Attagene CIS-FACTORIAL HepG2 Assay for human Forkhead box A2 (FOXA2) (AID 2282942)). Details: HepG2 cis-reporter transcription factor activity, 24 h; actives raise or lower the signal.
Description: ATG_CIS is a cell-based, multiplexed-readout assay that uses HepG2, a human liver cell line, with measurements taken at 24 hours after chemical dosing in a 24-well plate.ATG_FoxA2_CIS is one of 52 assay component(s) measured or calculated from the ATG_CIS assay. It is designed to make measurements of mRNA induction, a form of inducible reporter, as detected with fluorescence intensity signals by Reverse transcription polymerase chain reaction (RT-PCR) and Capillary electrophoresis technology.Data from the assay component ATG_FoxA2_CIS was analyzed into 1 assay endpoint. This assay endpoint, ATG_FoxA2_CIS, was analyzed with bidirectional fitting relative to DMSO as the negative control and baseline of activity. Using a type of inducible reporter, measures of mRNA for gain or loss-of-signal activity can be used to understand the reporter gene at the transcription factor-level as they relate to the gene FOXA2. Furthermore, this assay endpoint can be referred to as a primary readout, because this assay has produced multiple assay endpoints where this one serves a reporter gene function. To generalize the intended target to other relatable targets, this assay endpoint is annotated to the dna binding intended target family, where the subfamily is forkhead box protein.
Human liver HepG2 cells are transiently transfected with multiple reporter transcription units (MRTUs) in 6-well plates using FuGene 6 reagent (Roche; 3 ml FuGene/1 mg DNA). The MRTU constructs are regulated by a cis-regulating element (promoter). […] A major difference between the CIS and TRANS system is that in CIS activities of endogenous TFs are measured, whereas the TRANS assay evaluates changes in activities of exogenous, chimeric NR-Gal4 proteins. […] At the end of 24 hour incubation, total RNA was isolated using TriZol reagent (Invitrogen). The isolated RNA is then reverse-transcribed using oligo(dT) primer and Mo-MLV reverse transcriptase (Invitrogen) with DNAse I (Ambion) treatment for 30 min. The one-tenth of the produced cDNA was amplified by PCR using Taq DNA polymerase (Invitrogen) and two reporter sequence-specific primers. The PCR products were fluorescently labeled by primer extension with 6-arboxyfluorescein (6-FAM) 5'-labeled reporter sequence-specific primer (2 min at 95 C, 20 s at 68 C and 10 min at 72 C) and these products were digested with 5U of HpaI (New England Biolabs) for 2h at 37 C. The fragments were purified using Qiaquick PCR columns (Qiagen), analyzed on an ABI 3130xL genetic analyzer (Applied Biosystems) with peak positions identified by using a set of X-rhodamine (ROX)-labeled MapMarker1000 molecular weight standards (BioVentures). The raw capillary electrophoresis data was processed using Attagraph software (Attagene).

Chain of Hepatocyte nuclear factor 3-beta (Homo sapiens) (Q9Y261 whole entry, looked up): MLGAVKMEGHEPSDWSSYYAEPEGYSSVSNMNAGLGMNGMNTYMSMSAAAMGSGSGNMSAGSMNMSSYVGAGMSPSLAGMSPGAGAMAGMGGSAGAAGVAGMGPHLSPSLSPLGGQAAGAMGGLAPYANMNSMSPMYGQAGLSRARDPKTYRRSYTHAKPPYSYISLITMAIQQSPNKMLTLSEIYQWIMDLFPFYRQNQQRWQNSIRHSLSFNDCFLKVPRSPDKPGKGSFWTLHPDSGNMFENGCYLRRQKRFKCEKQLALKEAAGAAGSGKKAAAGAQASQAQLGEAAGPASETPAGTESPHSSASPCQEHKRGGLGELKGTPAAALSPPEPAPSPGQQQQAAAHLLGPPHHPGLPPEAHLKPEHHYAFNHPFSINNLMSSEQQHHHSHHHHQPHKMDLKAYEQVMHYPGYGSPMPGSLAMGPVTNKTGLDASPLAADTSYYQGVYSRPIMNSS

Row | SMILES | outcome | AC50
1 | O=C(C(=O)c1ccccc1)c1ccccc1 | inactive | 
2 | O=C(O)c1cc(Cl)cc(Cl)c1O | inactive | 
3 | OCCN(CCO)c1cccc(Cl)c1 | inactive | 
4 | NC(N)=Nc1nc(CSCCC(N)=NS(N)(=O)=O)cs1 | inactive | 
5 | F[B-](F)(F)F | inactive | 
6 | CCOC(=O)c1ccccc1 | inactive | 
7 | CC(=O)OC(C)(C)Cc1ccccc1 | inactive | 
8 | Cc1ccccc1S(N)(=O)=O | inactive | 
9 | CC/C=C\CC/C=C/C(OCC)OCC | inactive | 
10 | O=C(c1ccccc1)c1ccccc1O | inactive | 
11 | CCCCCCCC#N | inactive | 
12 | O=C(O)/C=C\C(=O)O | inactive | 
13 | CCCC(=O)OC/C=C(\C)CCC=C(C)C | inactive | 
14 | CCCc1c(OCCCCc2nn[nH]n2)ccc(C(C)=O)c1O | inactive | 
15 | CCCCCC[C@@H](O)C/C=C\CCCCCCCC(=O)O |  | 172 µM (active)
16 | CC(C)n1c(/C=C/[C@@H](O)C[C@@H](O)CC(=O)O)c(-c2ccc(F)cc2)c2ccccc21 | inactive | 
17 | Brc1ccc(Oc2ccc(Br)cc2)cc1 | inactive | 
18 | CNC(=C[N+](=O)[O-])NCCSCc1csc(CN(C)C)n1 | inactive | 
19 | CC(O)(P(=O)(O)O)P(=O)(O)O | inactive | 
20 | O=C(O)c1nc(Cl)c(Cl)c(Cl)c1Cl | inactive | 

Row | SMILES | outcome | AC50
21 | COC(=O)c1ccccc1 | inactive | 
22 | CCCCCCC(O)CCCCCCCCCCC(=O)OC (stereo not given) | inactive | 
23 | CC(C)CC(=O)O | inactive | 
24 | CNC[C@H](O)[C@@H](O)[C@H](O)[C@H](O)CO | inactive | 
25 | C=CCOC(=O)C(=C)C | inactive | 
26 | Cc1cc(O)cc(C)c1Cl | inactive | 
27 | [O-][n+]1ccc(Cl)cc1 | inactive | 
28 | CCC(C)=NO | inactive | 
29 | C1=CCC=C1 | inactive | 
30 | Cc1ccnc(N)c1 | inactive | 
31 | CCCCCCCCCC/C=C/C1CC(=O)OC1=O (stereo not given) | inactive | 
32 | CN(C)N=Nc1ccccc1 | inactive | 
33 | C=CC(C)(CCC=C(C)C)OC(=O)c1ccccc1 (stereo not given) | inactive | 
34 | CCC(C)NC(N)=O (stereo not given) | inactive | 
35 | Cc1ccccc1S(=O)(=O)O | inactive | 
36 | CO[Si](CCCNCCN)(OC)OC | inactive | 
37 | CC/C=C\CCCCCO | inactive | 
38 | N#CCN(CC#N)CCN(CC#N)CC#N | inactive | 
39 | Nc1ccc(S(=O)(=O)Nc2cnc3ccccc3n2)cc1 | inactive | 
40 | O=C(O)c1ccccc1C(=O)O | inactive | 
